# “And” between values parts separate entries of the source, which are not always exact repeats. Equal values may be shown once. Where a name gives a salt, the structure may show the parent alone. In all, about 5,800 compounds went through this assay and about 620 (11%) showed activity. Shown is part of a subset that was picked to be rich in actives. Values without a mark were called inactive.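 How the source made its calls: active = score above a cut-off or among the top three wells of a plate; in these data no inactive exceeds 0.85.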
# Tested on: primary human hepatic stellate cells (donor 1)
# Experiment: scaled lipid accumulation score (0 = DMSO-like, 1 = nortriptyline-like); higher = stronger HSC inactivation (lipid re-accumulation), active = hit call of the paper
# Conditions: 48 h
# [1] = library stock concentration: 1 mM
# [2] = library stock concentration: 10 mM
# [3] = library stock concentration: 3.33 mM
smiles,measurement,setting,value
NC(=O)CCC/C=C\C[C@@H]1[C@@H](/C=C/[C@@H](O)CCc2ccccc2)[C@H](O)C[C@@H]1O [17-phenyl trinor Prostaglandin F2.alpha. amide],scaled lipid accumulation score,[1],≤ 0
CS(=O)(=O)CCNCc1ccc(-c2ccc3ncnc(Nc4ccc(OCc5cccc(F)c5)c(Cl)c4)c3c2)o1.Cc1ccc(S(=O)(=O)O)cc1.Cc1ccc(S(=O)(=O)O)cc1 [listing 1 of 2 here],scaled lipid accumulation score,[2],1.23 (active)
CS(=O)(=O)CCNCc1ccc(-c2ccc3ncnc(Nc4ccc(OCc5cccc(F)c5)c(Cl)c4)c3c2)o1.Cc1ccc(S(=O)(=O)O)cc1.Cc1ccc(S(=O)(=O)O)cc1 [listing 2 of 2 here],scaled lipid accumulation score,[3],1.36 (active)
same,scaled lipid accumulation score,[2],1.55 (active)
CCCCC[C@H](O)/C=C/[C@@H]1[C@@H](C/C=C/CCCC(=O)O)[C@@H](O)C[C@H]1O [5-trans Prostaglandin F2.alpha.],scaled lipid accumulation score,[1],≤ 0
CCCCC[C@H](O)/C=C/[C@@H]1[C@@H](C/C=C/CCCC(=O)O)[C@@H](O)C[C@H]1O [5-trans Prostaglandin F2.alpha. (tromethamine salt)],scaled lipid accumulation score,[1],≤ 0
CC(C)(C)n1nc(Cc2cccc3ccccc23)c2c(N)ncnc21,scaled lipid accumulation score,[1],≤ 0
CCCCC[C@@](C)(O)/C=C/[C@H]1C(=O)C[C@H](O)[C@@H]1C/C=C\CCCC(=O)O [15(R)-15-methyl Prostaglandin D2],scaled lipid accumulation score,[1],≤ 0
CCCCCCCCCCCCCC(=O)N[C@H](C)[C@@H](O)c1ccccc1 [D-erythro-MAPP],scaled lipid accumulation score,[1],≤ 0 and 0.048
CC1(C2CCCC2)Cc2cc(OCC(=O)O)c(Cl)c(Cl)c2C1=O (configuration not stated),scaled lipid accumulation score,[2],≤ -0.055
same,scaled lipid accumulation score,library stock concentration: 14 mM,≤ -0.021
N[C@@H](C(=O)N[C@@H]1C(=O)N2C(C(=O)O)=C(CSc3cn[nH]n3)CS[C@H]12)c1ccc(O)cc1,scaled lipid accumulation score,[2],≤ 0
"CCCCC/C=C/C=C1/C=CC(=O)[C@@H]1C/C=C\CCCC(=O)O [15-deoxy-.DELTA.12,14-Prostaglandin A2]",scaled lipid accumulation score,[1],≤ 0
CCC(=O)c1ccc2c(c1)N(CCCN(C)C)c1ccccc1S2.Cl [Propionylpromazine hydrochloride],scaled lipid accumulation score,[2],0.862 (active)
CC(=O)c1ccc2c(c1)N(CCCN(C)C)c1ccccc1S2 [Acepromazine maleate],scaled lipid accumulation score,library stock concentration: 4.5 mM,0.524
CC(=O)c1ccc2c(c1)N(CCCN(C)C)c1ccccc1S2 [Acetopromazine maleate salt],scaled lipid accumulation score,,0.726
CC(=O)c1ccc2c(c1)N(CCCN(C)C)c1ccccc1S2.O=C(O)/C=C\C(=O)O [Acepromazine maleate],scaled lipid accumulation score,[2],0.989 (active)
CC#CCC(C)[C@@H](O)/C=C/[C@@H]1[C@H]2C/C(=C\CCCC(=O)O)C[C@H]2C[C@H]1O (stereo partly drawn) [5-cis-15(R)-Iloprost],scaled lipid accumulation score,[1],≤ 0
CN(C)[C@@H]1C(O)=C(C(N)=O)C(=O)[C@@]2(O)C(O)=C3C(=O)c4c(O)cccc4[C@@](C)(O)[C@H]3[C@H](O)[C@@H]12 [Oxytetracycline],scaled lipid accumulation score,library stock concentration: 4 mM,0.025
same,scaled lipid accumulation score,[2],≤ 0
CN(C)[C@@H]1C(O)=C(C(N)=O)C(=O)[C@@]2(O)C(O)=C3C(=O)c4c(O)cccc4[C@@](C)(O)[C@H]3[C@H](O)[C@@H]12 [Oxytetracycline dihydrate],scaled lipid accumulation score,,0.056
CN(C)[C@@H]1C(O)=C(C(N)=O)C(=O)[C@@]2(O)C(O)=C3C(=O)c4c(O)cccc4[C@@](C)(O)[C@H]3[C@H](O)[C@@H]12 [Oxytetracycline hydrochloride],scaled lipid accumulation score,[2],≤ 0
C[C@@H](O)CN(CCN(C[C@@H](C)O)C[C@@H](C)O)C[C@@H](C)O,scaled lipid accumulation score,[2],≤ 0
NNC(=O)c1ccncc1.Nc1ccc(C(=O)O)c(O)c1 [Pasiniazid],scaled lipid accumulation score,[2],≤ -0.027
C#CCCC[C@@H](O)CCCCCCCCCCC(=O)O [12(S)-hydroxy-16-Heptadecynoic Acid],scaled lipid accumulation score,[1],≤ 0
COC(=O)CCSCc1ccc(-c2onc(C)c2NC(=O)OC(C)c2ccccc2Cl)cc1 (configuration not stated),scaled lipid accumulation score,[3],0.07
same,scaled lipid accumulation score,[2],≤ 0
Cl.Clc1ccc(Cn2c(CN3CCCC3)nc3ccccc32)cc1 [Clemizole hydrochloride],scaled lipid accumulation score,[2],0.991 (active)
O=C(O)c1c(Sc2ccccc2)c2cc(Cl)ccc2n1Cc1ccc(Cl)cc1,scaled lipid accumulation score,[2],≤ -0.001
Clc1ccc(Cn2c(CN3CCCC3)nc3ccccc32)cc1 [Clemizole hydrochloride],scaled lipid accumulation score,,0.205
CCCCCC(O)C=CC1C2CC(CO2)C1CC=CCCCC(=O)O (configuration not stated),scaled lipid accumulation score,[1],≤ 0 and ≤ -0.021
COCC[n+]1c2c(n(Cc3cnccn3)c1C)C(=O)c1ccccc1C2=O [YM155 (Sepantronium Bromide)],scaled lipid accumulation score,[3],0.529
same,scaled lipid accumulation score,[2],0.748
Cl.N#CC1=C(N)NC(=C2C(=O)C=CC=C2OCC2CC2)C=C1C1CCNCC1,scaled lipid accumulation score,[2],1.09 (active)
N#Cc1c(C2CCNCC2)cc(-c2c(O)cccc2OCC2CC2)nc1N [IKK-2 Inhibitor VIII],scaled lipid accumulation score,[3],0.136
N#Cc1c(C2CCNCC2)cc(-c2c(O)cccc2OCC2CC2)nc1N,scaled lipid accumulation score,library stock concentration: 80 uM,≤ -0.016
same,scaled lipid accumulation score,library stock concentration: 400 uM,≤ -0.016
same,scaled lipid accumulation score,library stock concentration: 2 mM,0.483
"N#CCCc1ccc2c(c1)-c1[nH]c3ccc([N+](=O)[O-])cc3c1CC(=O)N2 [Alsterpaullone, 2-Cyanoethyl]",scaled lipid accumulation score,[3],0.08
CCCCCCCC/C=C\CCCCCCCCCCCCCC(=O)N[C@@H](CO)[C@H](O)/C=C/CCCCCCCCCCCCC [Nervonic Ceramide],scaled lipid accumulation score,[1],0.002
CCCCC[C@@H](O)/C=C/[C@H]1[C@H](O)CC(=O)[C@@H]1C/C=C\CCCC(=O)O [15(R)-Prostaglandin E2],scaled lipid accumulation score,[1],≤ 0
CN1CCN(CCCN2c3ccccc3Sc3ccc(C(F)(F)F)cc32)CC1 [Trifluoperazine],scaled lipid accumulation score,library stock concentration: 4.9 mM,0.434
CN1CCN(CCCN2c3ccccc3Sc3ccc(C(F)(F)F)cc32)CC1.Cl.Cl [Trifluoperazine],scaled lipid accumulation score,library stock concentration: 10.4 mM,0.892 (active)
CCSc1ccc2c(c1)N(CCCN1CCN(C)CC1)c1ccccc1S2 [Thiethylperazine malate],scaled lipid accumulation score,,0.362
CN(C)CCCN1c2ccccc2Sc2ccc(C(F)(F)F)cc21 [Triflupromazine hydrochloride],scaled lipid accumulation score,,0.585
same,scaled lipid accumulation score,library stock concentration: 5.1 mM,0.697
same,scaled lipid accumulation score,[2],0.508 and 0.792

# — the supplement of paper PMC9135407
